Bioassay records deposited in PubChem BioAssay by several laboratories.
Shown are actives, neighbours in structure and some others; about 22% of the full set was active somewhere.
CYP2C9 inhib – blocks human cytochrome P450 2C9; CYP2C9 Supersomes, luciferin-H conversion, luminescence; AID 777; inhibition, % at 5 µM; 20% of 96,000 active;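 active = blocking of liver enzyme CYP2C9 beyond about 50% at 5 µM, limit read from the data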
CYP2C9 activ – CYP2C9 (human) activation | P11712 | recombinant CYP2C9, luciferin-H conversion, luminescence; stronger effect = higher value; factor 1 = untreated enzyme, 0 = blocked | activation factor at 5 µM | 1.4% of 96,000 active | AID 1024;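 active = activation factor of 2 or more for CYP2C9 at a 5 µM dose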;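 also: 0 = sulfaphenazole-blocked wells and 1 = vehicle-only wells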
CYP2C19 inh – blocks human cytochrome P450 2C19 | P33261 | CYP2C19 Supersomes, luciferin-H EGE luminescence, 30 min | inhibition, % at 5 µM | 21% of 96,000 active;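 active = CYP2C19 inhibition above a set limit at 5 µM in the primary screen, cut at about 50% in these data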;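 also: plate controls were negative control wells for no effect and 2.5 mM tranylcypromine positive control for full effect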
Target sequence (P33261 whole entry, looked up): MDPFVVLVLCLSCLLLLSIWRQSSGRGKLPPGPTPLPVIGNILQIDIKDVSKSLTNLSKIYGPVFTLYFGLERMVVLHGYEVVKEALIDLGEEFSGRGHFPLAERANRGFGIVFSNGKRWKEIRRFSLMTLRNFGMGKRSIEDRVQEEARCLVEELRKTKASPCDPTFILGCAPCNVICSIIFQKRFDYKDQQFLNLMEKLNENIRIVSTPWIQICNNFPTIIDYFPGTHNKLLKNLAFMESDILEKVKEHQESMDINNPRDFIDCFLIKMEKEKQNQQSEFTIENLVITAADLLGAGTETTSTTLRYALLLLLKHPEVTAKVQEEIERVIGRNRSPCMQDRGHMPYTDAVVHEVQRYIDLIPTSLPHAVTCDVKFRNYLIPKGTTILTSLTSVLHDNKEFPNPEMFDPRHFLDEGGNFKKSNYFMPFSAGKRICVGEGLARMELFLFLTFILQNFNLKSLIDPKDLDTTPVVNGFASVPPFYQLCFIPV
CYP2C19 act – activators of human cytochrome P450 2C19. 96,000 tested, under 10 active. activation factor at 5 µM. AID 1025. recombinant CYP2C19, luciferin-H EGE luminescence; stronger effect = higher value; 0 = fully inhibited enzyme, 1 = untreated enzyme;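 active = activation factor of at least 2 at 5 µM in the primary screen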;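 also: 0 = wells with 2.5 mM tranylcypromine and 1 = vehicle-only wells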
F-actin modifier – modifiers of cytoskeleton assembly | HUVEC TNFa F-actin phalloidin imaging, high content | inhibition, % at 2 µM | 0.18% of 91,000 active;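 active = inhibition above the batch mean plus 3 SD and confirmed as a hit by visual image inspection, cut at about 30% in these data, passing the limit was not always enough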
E-sel TNF inh – TNF alpha driven E-selectin expression inhibition | inhibition, % at 2 µM | 0.71% of 120,000 active | HUVEC TNFa-induced E-selectin immunofluorescence, high content;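 active = inhibition above the batch mean plus 3 SD, and confirmed as a hit on visual image review, cut at about 43% in these data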;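 also: 0% = TNF-stimulated DMSO wells and 100% = unstimulated control wells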
Starred values were filed as active, the others as inactive.

Results for COc1ccc(-c2nnn(CC(=O)NCCc3c[nH]c4ccccc34)n2)cc1OC ?
CYP2C19 inh: 64*; CYP2C19 act: 0.4; F-actin modifier: 46; E-sel TNF inh: -11

What do the screens show for `CC(=O)c1cnn(-c2cc(Oc3cccc(C)c3)ncn2)c1C`?
CYP2C9 inhib: 47; CYP2C9 activ: 0.5; CYP2C19 inh: 49; CYP2C19 act: 0.5; F-actin modifier: -25; E-sel TNF inh: 6

Results for Cc1cc2cc(C=C(C#N)C#N)c(Cl)nc2cc1C ?
E-sel TNF inh: 58*

Results for COc1ccc(-c2noc(COc3ccccc3OC)n2)cc1OC ?
CYP2C9 inhib: -73; CYP2C9 activ: 1.7; CYP2C19 inh: 78*; CYP2C19 act: 0.2; E-sel TNF inh: -15

What do the screens show for `Fc1ccccc1COc1cccc(/C=N/n2cnnc2)c1`?
CYP2C9 inhib: 68*; CYP2C9 activ: 0.3; CYP2C19 inh: 99*; CYP2C19 act: 0; F-actin modifier: 20; E-sel TNF inh: 8

What do the screens show for `Cc1c(NC2=NC3(CCCCC3)Cc3ccccc32)c(=O)n(-c2ccccc2)n1C`?
CYP2C9 inhib: 10; CYP2C9 activ: 0.9; CYP2C19 inh: 30; CYP2C19 act: 0.7; F-actin modifier: 3; E-sel TNF inh: -5

What do the screens show for `Cc1ccc(C(=O)O/N=C/c2c(C(F)(F)F)nn(C)c2Sc2ccc(Cl)cc2)cc1`?
CYP2C9 inhib: 80*; CYP2C9 activ: 0.2; CYP2C19 inh: 23; CYP2C19 act: 0.8; F-actin modifier: 18; E-sel TNF inh: 1

How did CC(C)c1ccc(NC(=O)CSc2nc(-c3ccccc3F)nc3nc[nH]c23)cc1 do in these assays?
E-sel TNF inh: 2

Results for COC(=O)c1c(C(C)=O)cnc2ccc(Br)cc12 ?
CYP2C9 inhib: -9; CYP2C9 activ: 1.1; CYP2C19 inh: -22; CYP2C19 act: 1.2; F-actin modifier: -6; E-sel TNF inh: -32

Results for CCOC(=O)c1ccc2c(c1)C1C=CCC1C(C(=O)O)N2 (configuration not stated) ?
CYP2C9 inhib: 27; CYP2C9 activ: 0.7; CYP2C19 inh: 8; CYP2C19 act: 0.9; E-sel TNF inh: -30

What do the screens show for `O=C(Nc1ccccc1-c1nc2ccccc2o1)c1ccc2c(c1)OCCO2`?
F-actin modifier: -28; E-sel TNF inh: -14

What do the screens show for `NC(=O)C1(N2CCCCC2)CCN(C(=O)CSc2nc3ccccc3s2)CC1`?
CYP2C9 inhib: 79*; CYP2C9 activ: 0.2; CYP2C19 inh: 78*; CYP2C19 act: 0.2; F-actin modifier: -1; E-sel TNF inh: -2

Results for COC(=O)Cn1cc(C#N)c2ccccc21 ?
F-actin modifier: -13; E-sel TNF inh: -28

How did COc1ccc(C(=O)NCCn2ccc3ccccc32)c(OC)c1 do in these assays?
CYP2C9 inhib: 5; CYP2C9 activ: 1; CYP2C19 inh: 100*; CYP2C19 act: 0; F-actin modifier: -35; E-sel TNF inh: -24

How did CCCOc1cc(C)c(S(=O)(=O)NCCOC)cc1C do in these assays?
CYP2C9 inhib: 26; CYP2C9 activ: 0.7; CYP2C19 inh: 28; CYP2C19 act: 0.7; F-actin modifier: 0; E-sel TNF inh: -10

Results for COc1cccc(CN(CC(=O)NC2CCCC2)C(=O)CCC(=O)Nc2cc(C)on2)c1 ?
CYP2C9 inhib: 78*; CYP2C9 activ: 0.2; CYP2C19 inh: 51*; CYP2C19 act: 0.5; F-actin modifier: 14; E-sel TNF inh: -1
